The list is not random: actives were taken first. Their share in the collection is about 1.3%.
NR5A2 inv ag = LRH-1 (NR5A2) inverse agonists, primary screen, cell-based, luminescence, HEK293T, StAR-luciferase reporter; 360,000 compounds, 0.13% hits; inhibition, % at 3.6 µM; AID 602396, 2012; Nuclear receptor subfamily 5 group A member 2 (Homo sapiens), O00482; LRH-1 transfected, 24 h;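 active = inhibition above the mean inhibition of all tested compounds plus 3 SD, cut at about 73% in these data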;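 note: 0% = DMSO wells and 100% = reporter-only cells lacking LRH-1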
NCOA1 inh = SRC1 coactivator transcriptional activity inhibitors, primary screen, cell-based, luminescence; HEK293 GAL4-SRC1 luciferase reporter; inhibition, % at 3.6 µM; 360,000 compounds, 0.12% hits; AID 588354, 2011;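 active = inhibition above the campaign mean plus 3 SD, with each screening campaign given its own cutoff, cut at about 60% in these data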;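 note: 0% = DMSO treated cells and 100% = gossypol at 36 µM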
NCOA3 inh = SRC3 coactivator transcriptional activity inhibitors, primary screen, cell-based, luminescence; HEK293 GAL4-SRC3 luciferase reporter; 360,000 compounds, 0.17% hits; AID 588352, 2011; inhibition, % at 3.6 µM;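 active = inhibition above a per-campaign cutoff, the mean of all compounds plus 3 SD, cut at about 60% in these data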;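 note: 0% = DMSO-treated cells and 100% = gossypol-treated cells at 36 µM; higher means less SRC3-driven luciferase light from the GAL4 reporter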
Gli-Sufu antag = Gli-Sufu pathway antagonists, primary screen, luciferase luminescence, Sufu-KO-LIGHT cells, uHTS | AID 588413, 2011 | inhibition, % at 5 µM | 340,000 compounds, 0.74% hits | Sufu-KO-LIGHT fibroblasts, Gli luciferase reporter luminescence;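 active = inhibition above about 55%, limit read from the data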;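 note: 0% = DMSO-treated cells and 100% = wells with medium but no cells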
SRC2 inh = inhibition of GAL4-SRC2 driven luciferase reporter, primary screen, SRC2 inhibitor project, cell-based, luminescence | inhibition, % at 9 µM | Nuclear receptor coactivator 2 (Homo sapiens), Q15596 | 370,000 compounds, 0.17% hits | HEK293 GAL4-SRC2 luciferase reporter;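 active = inhibition above the mean inhibition of all tested compounds plus 3 SD, set per campaign, cut at about 52% in these data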;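 note: 0% = DMSO treated cells and 100% = cells given Gossypol at 36 µM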
Target sequence (Q15596 whole entry, looked up, the tested form may be a part): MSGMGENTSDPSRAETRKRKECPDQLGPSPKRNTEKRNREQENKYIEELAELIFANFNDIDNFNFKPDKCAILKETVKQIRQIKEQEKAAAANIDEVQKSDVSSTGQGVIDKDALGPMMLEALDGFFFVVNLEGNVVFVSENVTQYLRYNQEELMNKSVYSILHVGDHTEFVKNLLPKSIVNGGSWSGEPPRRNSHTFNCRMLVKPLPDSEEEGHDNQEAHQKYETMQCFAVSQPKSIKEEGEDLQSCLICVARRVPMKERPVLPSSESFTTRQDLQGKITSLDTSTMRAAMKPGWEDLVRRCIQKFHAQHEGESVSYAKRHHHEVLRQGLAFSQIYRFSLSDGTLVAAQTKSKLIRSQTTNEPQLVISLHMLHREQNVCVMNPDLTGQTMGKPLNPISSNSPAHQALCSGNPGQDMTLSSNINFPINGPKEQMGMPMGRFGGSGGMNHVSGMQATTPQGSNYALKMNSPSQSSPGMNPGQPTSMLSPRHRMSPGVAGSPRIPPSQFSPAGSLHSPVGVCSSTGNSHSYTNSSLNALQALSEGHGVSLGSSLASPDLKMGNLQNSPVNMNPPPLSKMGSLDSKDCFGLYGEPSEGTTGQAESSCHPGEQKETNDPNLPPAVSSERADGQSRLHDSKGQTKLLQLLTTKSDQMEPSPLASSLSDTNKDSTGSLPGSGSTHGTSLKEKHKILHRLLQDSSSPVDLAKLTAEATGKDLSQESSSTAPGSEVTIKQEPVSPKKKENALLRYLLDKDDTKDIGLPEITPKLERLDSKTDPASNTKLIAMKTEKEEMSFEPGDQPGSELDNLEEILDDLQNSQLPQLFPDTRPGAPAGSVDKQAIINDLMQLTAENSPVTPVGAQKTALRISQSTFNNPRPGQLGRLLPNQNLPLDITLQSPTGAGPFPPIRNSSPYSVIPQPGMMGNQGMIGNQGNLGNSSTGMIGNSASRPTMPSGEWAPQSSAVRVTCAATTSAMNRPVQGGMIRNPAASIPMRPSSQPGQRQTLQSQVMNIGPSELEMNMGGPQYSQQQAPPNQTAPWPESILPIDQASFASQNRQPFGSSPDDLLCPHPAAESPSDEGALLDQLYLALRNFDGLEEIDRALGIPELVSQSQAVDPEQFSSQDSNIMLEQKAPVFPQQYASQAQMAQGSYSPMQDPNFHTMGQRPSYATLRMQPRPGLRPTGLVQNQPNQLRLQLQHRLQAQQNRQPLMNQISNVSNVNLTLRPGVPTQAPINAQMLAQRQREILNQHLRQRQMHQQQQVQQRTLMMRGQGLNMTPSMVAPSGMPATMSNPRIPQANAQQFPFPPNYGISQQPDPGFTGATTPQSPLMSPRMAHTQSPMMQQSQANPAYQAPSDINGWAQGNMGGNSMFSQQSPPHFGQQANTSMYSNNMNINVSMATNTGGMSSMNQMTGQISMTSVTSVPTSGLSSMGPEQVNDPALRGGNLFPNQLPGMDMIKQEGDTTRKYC
NR2F2 inh = NR2F2 transcriptional activity inhibitors, primary screen, cell-based, luciferase reporter, HEK293T, luminescence. 370,000 compounds, 0.7% hits. inhibition, % at 8.6 µM. HEK293T NGFI-A luciferase reporter. AID 686940, 2013;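 active = inhibition above a per-plate cutoff, mean inhibition of test wells between control levels plus 3 SD, cut at about 38% in these data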;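 note: cells cotransfected with COUP-TFII expression vector driving the NGFI-A reporter; 0% = median of COUP-TF2 test wells and 100% = reporter-only cells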
Gli-Sufu confirm = Gli-SUFU pathway antagonists, confirmation, single concentration, luciferase luminescence, Sufu-KO-LIGHT cells. shares compounds with Gli-Sufu antag. Gli luciferase reporter. inhibition, % at 5 µM. 2,500 compounds, 40% hits. AID 602428, 2012;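 active = mean inhibition at 5 µM reaching about 45%, limit read from the data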;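 note: plate controls were DMSO-treated cells for no effect and wells lacking cells for full effect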
SufuKO cytotox = cytotoxicity in Sufu-KO-LIGHT cells, confirmation, cytotoxicity control for Gli-SUFU antagonist project, cell-based, ATP luminescence, single concentration. cytotoxicity, % at 5 µM. 2,500 compounds, 32% hits. shares compounds with Gli-Sufu antag. AID 651994, 2013;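 active = mean cytotoxicity at 5 µM above about 25%, limit read from the data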;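 note: cells exposed to compound overnight for roughly 16 to 18 hours; plate controls were DMSO wells with cells for no effect and medium without cells for full effect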
Wnt3a cs = Wnt3a reporter signal inhibition, confirmation, counter-screen for Gli-SUFU antagonist project, Wnt-LIGHT cells, luminescence, single concentration; shares compounds with Gli-Sufu antag; Wnt3a-driven luciferase reporter; inhibition, % at 6.25 µM; 2,500 compounds, 20% hits; AID 651995, 2013;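 active = mean inhibition above about 25%, limit read from the data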
* hit, by the source's call; nt = not tested or not shown.

SMILES	NR5A2 inv ag	NCOA1 inh	NCOA3 inh	Gli-Sufu antag	SRC2 inh	NR2F2 inh	Gli-Sufu confirm	SufuKO cytotox	Wnt3a cs
O=C(CN1C(=O)c2ccccc2C1=O)Nc1ccccc1C(=O)NC1CCCCCC1	-20.4	2.1	-9.5	98.8*	18.4	-4.7	15.0	10.3	1.6
COc1ccc(-c2cc(C)no2)cc1S(=O)(=O)NCC(C)c1ccccc1 (stereo not drawn)	6.7	9.0	-0.7	75.5*	-0.9	0.5	27.2	6.8	-38.9
CCCCc1c(-c2ccccc2OC)ncn1Cc1ccc([N+](=O)[O-])cc1	nt	nt	nt	nt	2.7	6.9	nt	nt	nt
CCCC/C=C1/[C@@H](CC)N(Cc2ccc(OC)cc2OC)C2=N[C@H](c3ccccc3)CC(=O)N21	nt	nt	nt	nt	nt	5.7	nt	nt	nt
Cn1c(=O)c2ccccc2n(Cc2ccccc2F)c1=O	-6.0	-8.9	-49.5	8.1	18.0	12.6	nt	nt	nt
O=C(Cc1ccccc1)Nc1ccc(C(=O)NCC2COc3ccccc3O2)cc1 (stereo not drawn)	33.9	8.5	-19.3	-7.1	-8.2	-5.9	nt	nt	nt
Nc1nc2nccc(-c3cccnc3)n2n1	16.9	18.5	0.5	95.4*	-39.8	-21.2	11.2	12.2	1.2
CC1CCN(Cc2ccc(-c3nnn(CC(=O)Nc4ccccc4Cl)n3)cc2)CC1	-19.6	-6.6	-6.7	58.2*	4.0	12.9	73.1*	32.6*	6.1
O=C(O)CCN1C(=O)/C(=C\c2ccncc2)SC1=S	3.9	-7.2	4.1	-2.0	5.5	-1.7	nt	nt	nt
Cc1ccsc1/C=N/n1c(-c2ccncc2)n[nH]c1=S	7.2	7.3	11.4	56.1*	1.2	2.2	10.4	7.2	1.4
CC[N+](CC)(CC#Cc1ccccc1)CC#Cc1ccccc1	11.8	6.3	25.2	67.8*	4.5	10.3	71.4*	22.0	18.6
COc1ccc(OC)c(CN(CC(C)C)S(=O)(=O)c2ccccc2Br)c1	nt	nt	nt	nt	-6.1	14.7	nt	nt	nt
Cn1c(/C=C/c2ccccc2)nc2ccccc2c1=O	-41.2	-91.2	-48.5	24.1	-25.6	-0.4	nt	nt	nt
CCN1CCN(C(=O)c2cc(-c3ccc(Cl)s3)nc3ccccc23)CC1	-5.8	4.9	2.1	5.0	14.5	-8.9	nt	nt	nt
Cc1ccc(N/C(N)=N/c2nc3c(c(=O)[nH]2)CCCC3)c(C)c1	3.8	-19.5	3.6	-0.7	-5.1	6.6	nt	nt	nt
CCC(C)CNC(=O)CSc1nnc(-c2cccnc2)n1C1CCCCC1 (stereo not drawn)	nt	nt	nt	nt	-6.3	-6.3	nt	nt	nt
COc1ccc(-c2ccc3c(n2)CCCN3S(=O)(=O)c2cccs2)cc1	nt	nt	nt	nt	8.6	-7.6	nt	nt	nt
C=CCC(Nc1ccccc1)C12C=CC(O1)C(C(=O)OC)=C2C(=O)OC (stereo not drawn)	-6.4	-4.0	2.9	2.0	-7.3	-2.3	nt	nt	nt
CC(=O)NC(c1ccc(C(C)C)cc1)c1ccc2cccnc2c1O (stereo not drawn)	89.7*	68.4*	81.5*	90.0*	35.4	-25.3	83.0*	50.0*	73.5*
CC(C)(C)NC(=O)c1cccc(NC(=O)c2ccc(NC(=O)c3ccco3)cc2)c1	5.8	9.8	-4.0	75.2*	-6.9	6.9	18.2	12.2	-87.4
CCCCc1c(-c2ccccc2OC)ncn1C(C)c1ccc(Cl)cc1 (stereo not drawn)	nt	nt	nt	nt	-18.9	1.6	nt	nt	nt
Cc1cc(C)nc(/N=C(\N)Nc2ccccc2-c2ccccc2)n1	6.9	-13.4	33.9	59.7*	22.9	12.2	42.8	12.0	-16.1
COc1ccc(OCC(=O)Nc2ccc3c(c2)nc(CCN2CCCC2)n3C)cc1	-8.1	5.8	10.0	4.8	-3.0	-17.7	nt	nt	nt
CCCn1c2c(c(=N)c3c1CCC3)CCCC2	60.2	24.3	13.8	61.2*	20.5	24.8	59.6*	19.3	1.7
Cc1ccc2c(c1)CCCN2C(=O)CCc1nc2ccccc2c(=O)[nH]1	7.6	3.7	8.4	90.4*	21.3	-17.4	22.0	54.6*	-11.7
SMILES	NR5A2 inv ag	NCOA1 inh	NCOA3 inh	Gli-Sufu antag	SRC2 inh	NR2F2 inh	Gli-Sufu confirm	SufuKO cytotox	Wnt3a cs
CCOC(=O)C1CCCN(C2CCN(Cc3nc(-c4ccccc4)no3)CC2)C1 (stereo not drawn)	1.4	-17.7	16.3	7.8	4.2	-13.6	nt	nt	nt
COc1ccc(CNS(=O)(=O)c2csc(C(N)=O)c2)cc1OC	19.6	-2.0	-18.9	55.2*	-5.6	-8.8	21.9	3.3	-25.2
COCC(=O)N1C[C@H]2CON(C)[C@H]2C[C@H]1c1cccc(-c2cc(Cl)cc(Cl)c2)c1	nt	nt	nt	nt	9.5	-4.5	nt	nt	nt
CCn1c(=O)c2cc(C(=O)NCC(OC)OC)sc2c2ccccc21	16.3	15.5	-36.3	50.2	-5.3	-10.0	28.8	2.3	2.8
Cc1cc(Nc2cc(F)c(F)c(F)c2)cc(=O)n1-c1cc(F)c(F)c(F)c1	nt	nt	nt	nt	8.6	13.3	nt	nt	nt
COCc1cc(N2CCNC[C@H]2C)ccc1N1CCN(Cc2ccccc2)[C@@H](C)C1	nt	nt	nt	nt	-14.4	-17.6	nt	nt	nt
Clc1ccc(SCCOCCN2CCCCC2)cc1	-4.8	6.4	12.8	78.8*	11.4	-25.5	27.8	12.8	-26.1
CCCC(=O)N1CCN(c2ccc(NC(=O)c3cc4ccccc4o3)cc2Cl)CC1	36.2	46.1	75.7*	0.8	40.8	36.5	nt	nt	nt
Cc1ccc(S(=O)(=O)N2CCN(c3ncnc4scc(-c5ccccc5)c34)CC2)cc1	-1.5	-31.4	15.8	9.6	0.5	10.0	nt	nt	nt
CNc1ccccc1C(C)(C)c1cc(-c2cccc([N+](=O)[O-])c2)no1	-11.4	-57.8	-75.2	5.0	-3.2	14.0	nt	nt	nt
CC1(C)CC(=O)N(c2ccc(Cl)cc2Cl)C(=O)C1	-7.2	12.6	-1.1	68.5*	-31.1	6.9	7.0	4.5	-11.8
O=C(Nc1ccc(C(F)(F)F)cc1)OC1CCC12CCC(c1ccccc1)CC2 (stereo not drawn)	nt	nt	nt	nt	-7.2	4.3	nt	nt	nt
CC(C)(C)S(=O)(=O)N1C[C@H]2C(=C(CCO)C[C@H]3C(=O)N(c4ccccc4)C(=O)[C@H]32)[C@@H]1CCO	nt	nt	nt	nt	9.1	-12.1	nt	nt	nt
N#Cc1c(N)n(C2OC(CO)C(O)C2O)c2ncnc(N)c12 (stereo not drawn)	94.7*	83.1*	84.5*	-113.1	55.1*	16.9	nt	nt	nt
COc1cccc(C(=O)N[C@H](C(=O)N2CCC[C@H]2C(=O)NCCc2ccccc2Cl)C2CCCCC2)c1	nt	nt	nt	nt	-18.8	5.9	nt	nt	nt

Screening results from PubChem BioAssay.
